Source: PubChem BioAssay
Results with a measured potency or affinity are listed apart. The source made the active and inactive calls.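 The calls were made as follows, unless noted: active = earlier screen potentiator hit that boosts the TRPC4 ion channel at some dose, with a dose response; inactive = no potentiation, no dose response, or not a prior hit.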

target: Short transient receptor potential channel 4 (Mus musculus) (UniProt Q9QUQ5); test: TRPC4 positive allosteric modulators, dose response, cell-based, HEK293 TRPC4/mu-opioid, Fluo-4 calcium, EC20 DAMGO (AID 434941); details: HEK293 TRPC4/mu-opioid cells, Fluo-4 calcium fluorescence; series mostly up to 20 µM;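 also: calcium entry triggered by an EC20 dose of DAMGO at the co-expressed mu-opioid receptor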
Sequence (Q9QUQ5 whole entry, looked up): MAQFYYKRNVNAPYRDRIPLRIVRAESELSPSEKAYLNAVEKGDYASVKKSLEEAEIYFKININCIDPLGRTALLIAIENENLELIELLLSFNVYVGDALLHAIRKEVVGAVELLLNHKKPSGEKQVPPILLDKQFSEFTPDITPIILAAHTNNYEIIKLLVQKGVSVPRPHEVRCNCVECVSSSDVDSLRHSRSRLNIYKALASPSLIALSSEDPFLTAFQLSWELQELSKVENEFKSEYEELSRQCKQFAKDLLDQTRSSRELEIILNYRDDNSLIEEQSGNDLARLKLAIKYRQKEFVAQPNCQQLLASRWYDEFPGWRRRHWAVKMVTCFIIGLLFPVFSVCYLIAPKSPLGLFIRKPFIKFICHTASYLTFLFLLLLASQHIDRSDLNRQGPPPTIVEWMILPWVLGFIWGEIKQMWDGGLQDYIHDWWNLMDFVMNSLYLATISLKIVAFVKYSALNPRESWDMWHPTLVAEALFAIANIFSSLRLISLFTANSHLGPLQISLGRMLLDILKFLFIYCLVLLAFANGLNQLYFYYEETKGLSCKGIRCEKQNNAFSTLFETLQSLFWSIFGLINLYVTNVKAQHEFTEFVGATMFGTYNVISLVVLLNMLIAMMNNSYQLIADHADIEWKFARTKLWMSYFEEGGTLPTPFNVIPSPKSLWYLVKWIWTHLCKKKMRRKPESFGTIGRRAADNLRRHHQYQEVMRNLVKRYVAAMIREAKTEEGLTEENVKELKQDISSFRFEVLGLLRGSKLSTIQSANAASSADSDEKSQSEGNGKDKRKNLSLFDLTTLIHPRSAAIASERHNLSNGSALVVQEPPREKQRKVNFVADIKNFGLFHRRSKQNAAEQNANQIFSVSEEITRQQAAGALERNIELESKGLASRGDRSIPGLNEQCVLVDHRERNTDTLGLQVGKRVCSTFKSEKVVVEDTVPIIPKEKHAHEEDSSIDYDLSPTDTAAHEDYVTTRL

outcome, inactive:
O=C(NC(=S)NNC(=O)[C@H]1C[C@@H]1c1ccccc1)c1cccc(F)c1
NCCCn1c(C(=O)c2cc(Cl)c(N)c(Cl)c2)c2ccccc2[n+]1[O-]
COC(=O)c1ccccc1N=Nc1c(N)[nH][nH]c1=O
O=C(CNS(=O)(=O)c1ccc2ccccc2c1)NCCc1ccccn1
CC(c1cccnc1)N(CCN(C)C)C(=O)Nc1ccc(Cl)c(Cl)c1 (stereo not drawn)
Cc1ccc(C(=O)NC(=S)NNC(=O)c2ccccc2)cc1
C=CCn1c(CCNC(=O)c2ccco2)nc2ccccc21
CCOC(=O)[C@@H]1CCNC[C@@H]1c1ccccc1
Cc1sc2nc(CSc3ccccc3)nc(NCCN(C)C)c2c1C
O=C(NCCc1cccc(Cl)c1)c1ccc(OC2CCN(Cc3ccccn3)CC2)cc1
CCOC(=O)C1(CCCc2ccccc2)CCN(Cc2cn(CC)nc2C)CC1
CCCN(CCC)CCCNC(=O)C1CCN(S(=O)(=O)c2cccc3nsnc23)CC1
CCN1C(=O)c2cccc3c(S(=O)(=O)Nc4ccccc4OC)ccc1c23
CCCN(CCC)CCCNC(=O)C1CCC(CNS(=O)(=O)c2cccc3nsnc23)CC1 (stereo not drawn)
CCN1CCN(c2ccc(S(=O)(=O)N3CCCCC3)cc2NC(=O)C(C)Oc2ccc(F)cc2)CC1 (stereo not drawn)
O=C(Nc1nnc(-c2ccccc2Cl)o1)c1nc2ccccc2s1
COc1ccc(-c2nn(-c3ccccc3)cc2CNCc2cccnc2)c(F)c1
Cc1ccc2oc(=O)c3cnn(CC(=O)NC4CCN(Cc5ccccc5)CC4)c3c2c1
CCCCC(=O)NNC(=S)NC(=O)c1ccc(C)cc1
COc1cc(/C=C/C(=O)c2ccc3c(c2)OCO3)cc(Cl)c1O
CN(C)C(CNC(=O)C1CC(=O)N(Cc2ccccc2)C1)c1ccccc1 (stereo not drawn)
Cc1ccccc1OCC(=O)NNC(=S)NC(=O)c1ccco1
O=C(CCc1ccccc1)NNC(=S)NC(=O)c1ccc(Cl)cc1
CN(CCOc1ccc(Cl)cc1)CC(O)c1ccccc1 (stereo not drawn)
Cc1onc(-c2ccccc2)c1C(=O)NC(=S)NNC(=O)c1ccco1
CC(NCCC1(Cc2ccccc2Cl)CCOC(C)(C)C1)c1cccs1 (stereo not drawn)
CN(C)C(CNC(=S)Nc1ccc(F)cc1)c1cccnc1 (stereo not drawn)
O=C(COc1ccccc1)NNC(=S)NC(=O)c1ccc(Cl)cc1Cl
CCN1CCN(c2c(S(=O)(=O)c3ccc(C)c(C)c3)cnc3ccc(F)cc23)CC1
COc1ccc(C(CNC(=O)c2cccc(NS(=O)(=O)c3ccc(C)c(F)c3)c2)N(C)C)cc1 (stereo not drawn)
CCOC(=O)C1(CCOc2ccccc2)CCN(Cc2cnc(C)s2)CC1
COc1ccc(/C=C/CN2CCCC(C(=O)c3ccc(OC)c(F)c3)C2)cc1 (stereo not drawn)
O=S(=O)(c1ccc(Cl)cc1)N1CCN2CCCC2C1 (stereo not drawn)
OC(CNC1CCCc2ccccc21)COc1ccc2ccccc2c1 (stereo not drawn)
Cc1ccc2[nH]c3c(=O)n(CCc4cnc[nH]4)cnc3c2c1
Cc1ccn2cc(CCNC(=O)C3CC=CCC3C(=O)O)nc2c1 (stereo not drawn)
CCOC(=O)C1(CCOc2ccccc2)CCN(Cc2ccc(OC)c(O)c2)CC1
Cc1cc(OCCCn2ccnc2)cc(C)c1Cl
CCn1cc(CN2CCCC(C(=O)Nc3ccc(-c4nc5ccccc5[nH]4)cc3)C2)c(C)n1 (stereo not drawn)

target: Short transient receptor potential channel 4 (Mus musculus) (UniProt Q9QUQ5); test: mouse TRPC4 channel inhibitors, dose response, cell-based, HEK293 TRPC4/mu-opioid, Fluo-4 calcium (AID 434942;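 active = primary screen inhibitor hit that blocks the TRPC4 channel at some tested dose, yielding a dose curve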); details: HEK293 TRPC4/mu-opioid cells, DAMGO-evoked Fluo-4 calcium ratio; series mostly up to 20 µM

outcome, inactive:
O=C(NC(=S)NNC(=O)[C@H]1C[C@@H]1c1ccccc1)c1cccc(F)c1
NCCCn1c(C(=O)c2cc(Cl)c(N)c(Cl)c2)c2ccccc2[n+]1[O-]
COC(=O)c1ccccc1N=Nc1c(N)[nH][nH]c1=O
O=C(CNS(=O)(=O)c1ccc2ccccc2c1)NCCc1ccccn1
CC(c1cccnc1)N(CCN(C)C)C(=O)Nc1ccc(Cl)c(Cl)c1 (stereo not drawn)
Cc1ccc(C(=O)NC(=S)NNC(=O)c2ccccc2)cc1
C=CCn1c(CCNC(=O)c2ccco2)nc2ccccc21
CCOC(=O)[C@@H]1CCNC[C@@H]1c1ccccc1
Cc1sc2nc(CSc3ccccc3)nc(NCCN(C)C)c2c1C
O=C(NCCc1cccc(Cl)c1)c1ccc(OC2CCN(Cc3ccccn3)CC2)cc1
CCOC(=O)C1(CCCc2ccccc2)CCN(Cc2cn(CC)nc2C)CC1
CCCN(CCC)CCCNC(=O)C1CCN(S(=O)(=O)c2cccc3nsnc23)CC1
CCN1C(=O)c2cccc3c(S(=O)(=O)Nc4ccccc4OC)ccc1c23
CCCN(CCC)CCCNC(=O)C1CCC(CNS(=O)(=O)c2cccc3nsnc23)CC1 (stereo not drawn)
CCN1CCN(c2ccc(S(=O)(=O)N3CCCCC3)cc2NC(=O)C(C)Oc2ccc(F)cc2)CC1 (stereo not drawn)
O=C(Nc1nnc(-c2ccccc2Cl)o1)c1nc2ccccc2s1
COc1ccc(-c2nn(-c3ccccc3)cc2CNCc2cccnc2)c(F)c1
Cc1ccc2oc(=O)c3cnn(CC(=O)NC4CCN(Cc5ccccc5)CC4)c3c2c1
CCCCC(=O)NNC(=S)NC(=O)c1ccc(C)cc1
COc1cc(/C=C/C(=O)c2ccc3c(c2)OCO3)cc(Cl)c1O
CN(C)C(CNC(=O)C1CC(=O)N(Cc2ccccc2)C1)c1ccccc1 (stereo not drawn)
Cc1ccccc1OCC(=O)NNC(=S)NC(=O)c1ccco1
O=C(CCc1ccccc1)NNC(=S)NC(=O)c1ccc(Cl)cc1
CN(CCOc1ccc(Cl)cc1)CC(O)c1ccccc1 (stereo not drawn)
Cc1onc(-c2ccccc2)c1C(=O)NC(=S)NNC(=O)c1ccco1
CC(NCCC1(Cc2ccccc2Cl)CCOC(C)(C)C1)c1cccs1 (stereo not drawn)
CN(C)C(CNC(=S)Nc1ccc(F)cc1)c1cccnc1 (stereo not drawn)
O=C(COc1ccccc1)NNC(=S)NC(=O)c1ccc(Cl)cc1Cl
CCN1CCN(c2c(S(=O)(=O)c3ccc(C)c(C)c3)cnc3ccc(F)cc23)CC1
COc1ccc(C(CNC(=O)c2cccc(NS(=O)(=O)c3ccc(C)c(F)c3)c2)N(C)C)cc1 (stereo not drawn)
CCOC(=O)C1(CCOc2ccccc2)CCN(Cc2cnc(C)s2)CC1
COc1ccc(/C=C/CN2CCCC(C(=O)c3ccc(OC)c(F)c3)C2)cc1 (stereo not drawn)
O=S(=O)(c1ccc(Cl)cc1)N1CCN2CCCC2C1 (stereo not drawn)
OC(CNC1CCCc2ccccc21)COc1ccc2ccccc2c1 (stereo not drawn)
Cc1ccc2[nH]c3c(=O)n(CCc4cnc[nH]4)cnc3c2c1
Cc1ccn2cc(CCNC(=O)C3CC=CCC3C(=O)O)nc2c1 (stereo not drawn)
CCOC(=O)C1(CCOc2ccccc2)CCN(Cc2ccc(OC)c(O)c2)CC1
Cc1cc(OCCCn2ccnc2)cc(C)c1Cl
CCn1cc(CN2CCCC(C(=O)Nc3ccc(-c4nc5ccccc5[nH]4)cc3)C2)c(C)n1 (stereo not drawn)
